According to PubChem BioAssay AID1508600 (Functional Genomics Laboratory (NCATS/FGL), 2020):
In all, about 53,000 sequences went through this assay and about 3,700 (7%) were called active.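 The calls were made as follows: active = gene knockdowns whose robust z-score for IL-1 alpha signal is at least 2 or at most -2, so actives lie on both sides; inactive = the rest.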 Many of the other results were omitted from the sample, so actives are more common in it than they were.

experiment: Components of the Cytosolic LPS Sensing Pathway: Gene Identification via Genome-wide siRNA Screen; conditions: RAW264.7 macrophages, IL-1a HTRF, actives lie on both sides, screened at 100 nM (by protocol), cells primed 5 h with Pam3CSK4 first;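 also: robust z of the log signal after scaling to non-targeting control siRNA wells of the plate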
In short: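 IL-1a HTRF of supernatants after 24 hour LipidA transfection of Pam3CSK4-primed (5 hours) RAW264.7 cells, 48h post-siRNA transfection (100 nM). Scores: percent of plate negative-control median, then log-based robust z-score.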

| Sequence | z-score |
| --- | --- |
| GGCAACAAAUCAAAGCAGCTT against Anxa7 | 1.4 (inactive) |
| GGUCUGUGAGGAACAAAAGTT against Ccnd2 | -2.26 (active) |
| GGUUUGCCUGUGCUGAUAUTT against Olfr549 | -0.617 (inactive) |
| GGUGCUGCUGAGAUUUUUCTT against Pxt1 | 0.555 (inactive) |
| CGGACUAUCUCUAUGAAGATT against Tas2r108 | -0.587 (inactive) |
| CGGUAUUUCAUCCUGGAUATT against Plekha1 | 0.403 (inactive) |
| CCUAUGUCCACCACAAAUGTT against Ifi209 | -0.14 (inactive) |
| GGAAAAGCUCAAUGUCCUCTT against Tex13b | -0.141 (inactive) |
| CCACAAUUUUUUCUGCCUCTT against Olfr492 | -0.694 (inactive) |
| GGAAACAAAUGAGUGCCUGTT against Bloc1s5 | 2.02 (active) |
| GGACCUGGACCUUUUAGAGTT against Vegfb | 1.34 (inactive) |
| CCUGUGAAUACUUUCACUCTT against Bok | 0.115 (inactive) |
| GGUUCAAGUGACCAAGUUCTT against Odf3 | -0.487 (inactive) |
| GGUACUAAAGAAAUAUCCCTT against Sirt7 | 0.736 (inactive) |
| CCCAAACAGACUAGAUCCGTT against Rab20 | 3.37 (active) |
| GGUACAACAGACUAUGCAATT against Snai1 | 0.886 (inactive) |
| GGCCUGAAGACAGACAUGATT against C030016D13Rik | -1.2 (inactive) |
| GCUCCGGAAAUUGGCAUCATT against Ppp1r10 | -1.5 (inactive) |
| GGACUCAUGUUCAACACAGTT against Dimt1 | -0.87 (inactive) |
| GGAAACUUGUUGAAGAGAUTT against Ptprz1 | 2.37 (active) |
| GGAACUCCUCAAACGAAGGTT against Bmp3 | 0.553 (inactive) |
| GGGUCUUAUGGAAGUGUUUTT against Stk3 | 7.27 (active) |

| Sequence | z-score |
| --- | --- |
| GGGAUCUUACAUGCCACCATT against Olfr1231 | -0.000779 (inactive) |
| GGCCAUCUAAUGACCUUCATT against Madd | -2.7 (active) |
| GGAUUUGCCUACACAUAUGTT against Nqo1 | 0.362 (inactive) |
| AACCAUGAUGCUUACGUUUTT against S100a10 | 0.285 (inactive) |
| GGCGGAUGAACAAAGUUGGTT against Polr1e | 0.0863 (inactive) |
| CCCAGAUGAACAAAUGACCTT against Tceanc | 0.582 (inactive) |
| GGUUAUUGGCACUUUUAGATT against Ect2 | 0.0504 (inactive) |
| GGGAAUUCUAUUCAACACUTT against Rps6ka5 | -0.478 (inactive) |
| GCUUUAAACUGAGUGAUAATT against Zfp451 | -0.564 (inactive) |
| GGAGAUCCAAGAGAAAUUUTT against Csf3r | 1.18 (inactive) |
| GGCCAAGAAGAGAAAAACATT against Ccne2 | -1.54 (inactive) |
| GGGCCAAGAAAACCUACACTT against Cyp11b2 | 2.63 (active) |
| GGAGAUAAAUCCUUUGCAUTT against Zfp119a | 1.74 (inactive) |
| CGCAGUGAGGAGUAUGAAGTT against Nin | 3.53 (active) |
| CCUGACGAUUGAGUAUCAUTT against Tubgcp4 | -0.267 (inactive) |
| GCGAUGAGAUUGUUGCUGUTT against Ttc33 | 2.32 (active) |
| GGAGCUCUUUGACUUCUUGTT against Uqcrh | 0.359 (inactive) |
| GGACAUGGUCCUUCCUAAATT against Arl8b | 0.944 (inactive) |
| CCUAGUCCCUCUGUCUCUUTT against Kctd13 | -1.79 (inactive) |
| GGAAUCAGAUACAAAGGAGTT against Sil1 | 0.265 (inactive) |
| GCAGUUGUCAUGCUAAACCTT against Ptpn2 | 2.89 (active) |
| CGAGAGUGGGUGGGUUGAATT against Zfp950 | 0.628 (inactive) |

| Sequence | z-score |
| --- | --- |
| GCACUACAGACACUUUUAGTT against Gm5533 | -2.12 (active) |
| GCUGGAAAUGACACUGCCUTT against C1qtnf7 | 1.45 (inactive) |
| GGAAGCCUACCUUUAUAUUTT against Slc2a3 | 0.458 (inactive) |
| GGAAGUCGAGUUGAAAUCGTT against Rida | 0.755 (inactive) |
| GGAUCAUAAAAAGAAUCACTT against Gpr21 | 0.851 (inactive) |
| GGAAGACAACUGAACAUUUTT against Ralgds | 0.837 (inactive) |
| GAGACAAUUGUAACAUUCUTT against Olfr176 | 1.2 (inactive) |
| GGUUUUGGUAUCUCCAUGGTT against Olfr2 | -0.48 (inactive) |
| GGGAUGCUAACAGGUGUCATT against Tkfc | -0.12 (inactive) |
| GGAAAGACCACCAAAUCCCTT against Dpy30 | 1.48 (inactive) |
| GCCAAGUGAUUGAAAAAACTT against Lnpk | -0.423 (inactive) |
| GCAUAUGGAUAAGAUUGUUTT against Efr3a | -0.363 (inactive) |
| GCUAGAUAAACUCUCUCAATT against Cxcr5 | 0.73 (inactive) |
| GCUAUUGAGUUAUCGUUGCTT against Stam2 | 0.715 (inactive) |
| GGAAGUUGUUGGGAACUUCTT against Afmid | -0.401 (inactive) |
| CCUGGUCAAUCGAUUCAUATT against 5330416C01Rik | -0.12 (inactive) |
| CGAACGGAAAAAUGGAAGUTT against Mrtfb | 0.784 (inactive) |
| CCACAUGAUCCUAACUUUGTT against Pqbp1 | -0.157 (inactive) |
| GGGUCAUCGGAACAGAACUTT against Sult3a1 | -2.26 (active) |
| CCGGAAAACAAAAUUGCUATT against Obp1a | 0.492 (inactive) |
| GCUCUACCUUCGCUGGAAATT against Slc7a6 | 2.17 (active) |
| GGUCAUGCACACUCGAAAUTT against Mrpl54 | 0.831 (inactive) |

| Sequence | z-score |
| --- | --- |
| GCGAAUCCACUUAAUUCGATT against Abhd4 | 1.35 (inactive) |
| GCUAAUGGUCCAUUGAUAUTT against Btn2a2 | 0.229 (inactive) |
| GGAGCUAAACUCCUUGAAGTT against Slc22a4 | 2.07 (active) |
| GGGACUUUGGUCAAUAAUGTT against Tcf19 | 0.247 (inactive) |
| GGGAGAAGUAAGUGUUAUCTT against Npy2r | 3.86 (active) |
| GGUAAUACAACUGAGAACUTT against Zfp2 | 0.39 (inactive) |
| GGCUCUCAGUGCCAUCAUUTT against Stk40 | -0.858 (inactive) |
| GGUGUGGGAUUUCUACACUTT against Sbf1 | 0.0854 (inactive) |
| GGUUUGUCAGGUUCUAAAATT against Atf1 | 2.34 (active) |
| CCAAUGAUGGAGCUGAAGCTT against Ranbp1 | -2.72 (active) |
| GGCUUGAGACUUAAAACGGTT against Lztfl1 | 0.583 (inactive) |
| GCAACAAAUCAGAUUUGACTT against Dhdh | 0.246 (inactive) |
| GGAAGAAGCAAAGAACUAUTT against Spg20 | 0.552 (inactive) |
| GGUGCAAACAGACACCAGATT against Dct | -0.982 (inactive) |
| GCAACCUGUCCCUUCUUGATT against Olfr225 | 1.53 (inactive) |
| GGGAAAAUAUCAAGUGUAGTT against Tmem60 | 0.567 (inactive) |
| GGAUCCUGGUCCAAACUUUTT against Atraid | -1.52 (inactive) |
| GCAUAUCUAUAACAGAGCCTT against Rnase2a | -1.23 (inactive) |
| GGCAAAAGGGACAAAAACUTT against Gadd45a | -1.64 (inactive) |
| GGACCAGCUGAUCUCAGUATT against Olfr418 | -1.94 (inactive) |
| GGAAGAAGAUAAAGAGAAATT against Gtf2a1 | 1.09 (inactive) |
| CCACCUGUCGAGAUGUCGUTT against Ppp1r13b | 1.1 (inactive) |

| Sequence | z-score |
| --- | --- |
| GGAGCAGAAUGAGAAGACUTT against Marchf8 | 2.16 (active) |
| GGUCAAAGGUGAAGAGAAATT against Chgb | 1.43 (inactive) |
| GGCCUGUAUUCUGCUCUGUTT against Olfr341 | 0.0576 (inactive) |
| GGACAAGUGUCAGAUAUCATT against Asah2 | -2.02 (active) |
| GGAACUGGAAGAGAAUGAGTT against Sdc4 | 0.862 (inactive) |
| GCAUUCAGAAAUUGAGGGUTT against Sin3b | -0.0974 (inactive) |
| GGAAAUCGAUUCUCAUGAUTT against St6gal2 | 0.00146 (inactive) |
| CCUUUUGAGAGCUCCAGAUTT against Ptrh1 | -0.273 (inactive) |
| CCUUUUAGCUCUGUGUAUUTT against Gldc | -0.0983 (inactive) |
| GGAUCCUGCAUCUUAUAGUTT against Tcstv3 | 0.468 (inactive) |
| GGUCAUUGGUAGGUCCACUTT against Rusc2 | 0.338 (inactive) |
| GGAAGAUGCCUUUUCCAAGTT against Syt1 | 0.752 (inactive) |
| GCACGAGACACUUUUCAUUTT against Dnajb5 | -0.0852 (inactive) |
| GCAGACAUUGCACAAACCCTT against Ankrd10 | 0.355 (inactive) |
| GGUGCUAGUGGUGACCAUGTT against Pign | 2.2 (active) |
| GGAUCCCAAGUUCAAAGCCTT against Rfxap | 2.07 (active) |
| GGUCAUCAGCUCUAUGAGCTT against Fry | 0.0787 (inactive) |
| GGCAAGGAUUUUUCUACCUTT against Tslp | -0.555 (inactive) |
| CUUCUUGGUGGGUCUGACUTT against Taar7e | -2.63 (active) |
| GCUCAACCUAACUUUGUGGTT against Ccdc3 | 0.421 (inactive) |
